Growth data for 40 molecules are collected here from PubChem BioAssay (NCI).

This is part of a sample that, as a whole, favours compounds with a hit. Of some 83,000 tested, about 20% had one in any assay.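 Step 1: grow cells in 96-well plates. Step 2: add test compound at a single concentration. Step 3: incubate 48 h. Step 4: record percent growth.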 Calls of active or inactive are those of the source. How the source made its calls: active means growth percent below 10; inactive means the rest.

The first test has as its system U251 CNS. Put plainly: NCI-60 one-dose screen, 48 h (100 = growth as untreated, 0 = no growth, -100 = all killed). To be noted: 10 µM unless noted.
`Cc1ccc(/C=N/Nc2nc(Nc3ccccc3)nc(Nc3ccc(S(N)(=O)=O)cc3)n2)cc1`: the growth is 62.6% (inactive).

Regarding `Cc1ccc(S(=O)(=O)NCCCNc2nc(Nc3ccc(N4CCN(C)CC4)cc3)nc3ccsc23)cc1`, the growth is 6.58% (active).

Consider `CC(C)=CCC[C@](C)(O)[C@H]1CC[C@]2(C)[C@@H]1CC[C@@H]1[C@@]3(C)CC[C@H](N)C(C)(C)[C@@H]3CC[C@]12C`, for which the growth was 48.2% (inactive).

As for `NNc1nnc2nc(Nc3ccccc3)nc(Nc3ccc(S(N)(=O)=O)cc3)n12`, the growth was 105% (inactive).

The next test concerns PC-3 prostate. The test is described as above. To be noted: 10 µM unless noted.
As to `COCCOc1ccc2ncc(C#Cc3cncc(C(=O)Nc4ccc(CN5CCN(C)CC5)c(C(F)(F)F)c4)c3)n2n1`, the growth is 35% (inactive).

Consider `CCOC(=O)c1c(N)c(C#N)cn1Cc1ccc(Cl)cc1Cl`, for which the growth is 71.5% (inactive).

In the case of `Cc1ccc(Nc2nc(SC(C)C)nc(-c3ccccc3)c2C#N)cc1`, the growth was 99.9% (inactive).

Regarding `O=C(CSc1nc2ccccc2c(=O)n1-c1ccc(Cl)c(Cl)c1)Nc1ccc(S(=O)(=O)Nc2ccc(Cl)nn2)cc1`, the growth is 92.3% (inactive).

Regarding `N#Cc1cnc2ccc(-c3cnc4n[nH]nc4c3)cc2c1N1CCc2cc(F)c(Cl)cc21`, the growth was 20.4% (inactive).

For the molecule `CNC(=O)Nc1ccc(Nc2cc(-c3ccc(-n4cccn4)cc3)[nH]n2)c(C)c1`, the growth was 107% (inactive).

`CN1CCN(Cc2ccc(NC(=O)c3cncc(C#Cc4cnc5ccc(N)nn45)c3)cc2C(F)(F)F)CC1`: the growth is 36.9% (inactive).

As for `Cc1cc(=O)oc2cc(OCCCOc3ccc(/C=C/C(=O)Nc4ccc(Br)cc4)cc3)ccc12`, the growth was 81.8% (inactive).

In the case of `C/C(CC1(O)C(=O)Nc2ccccc21)=N\O` (centres undefined), the growth was 88.6% (inactive).

Regarding `Cc1ccc2c(n1)C(=O)C(Cl)=C(Nc1ccccc1C(=O)OC(C)(C)C)C2=O`, the growth is 67.1% (inactive).

In the case of `COc1ccc(/C=N\NC(=O)c2cnn(CC(O)c3ccccc3)c2N)cc1OCc1ccc(Cl)cc1` (centres undefined), the growth is 63.6% (inactive).

As for `NC(N)=NS(=O)(=O)c1ccc(N=Nc2c(N)nn(-c3ccc([N+](=O)[O-])cc3[N+](=O)[O-])c2N)cc1`, the growth was 92.8% (inactive).

Turning to `COc1ccccc1Cn1cc(C#N)c(N)c1C(=O)c1ccc(Br)cc1`, the growth is 96.8% (inactive).

Take `CC(=C(c1ccc(OCCN2CCCC2)cc1)c1ccc(OCCN2CCCC2)cc1)c1ccc(Cl)cc1`: the growth was -26.9% (active).

As to `CCN(CC)CCOc1ccc(C(=C(C)Cc2ccc(OC)cc2)c2ccc(OCCN(CC)CC)cc2)cc1`, the growth is 66.2% (inactive).

Regarding `Fc1ccc(-c2cn3c(-c4c[nH]c5ccc(Br)cc45)csc3n2)cc1`, the growth was 73.6% (inactive).

As for `CC1=C(C)C(=O)C(Nc2cccc(C(=O)OC(C)(C)C)c2)=CC1=O`, the growth was 76.7% (inactive).

Regarding `CSc1ccc(/C(=N/N=C(N)N)c2ccc(Cl)cc2)cc1`, the growth was 8.76% (active).

As for `O=C(/C=C/Nc1ccc(S(=O)(=O)Nc2ncccn2)cc1)c1ccc(N=Cc2c(O)[nH]c3ccccc23)cc1`, the growth is 101% (inactive).

In the case of `N#Cc1c(-c2cccs2)cc(-c2cnccn2)nc1SCC(=O)N/N=C/c1cccs1`, the growth is 53.6% (inactive).

For `O=S(=O)(NCCCNc1nccc(-c2[nH]c(-c3ccccc3)nc2-c2ccc(F)c(O)c2)n1)c1ccccc1`, the growth was 88.2% (inactive).

`CC1(C)CC[C@]2(C(=O)NCCCCCCN(CCCN)CCCN)CC[C@]3(C)C(=CC[C@@H]4[C@@]5(C)CC[C@H](O)C(C)(C)[C@@H]5CC[C@]43C)[C@@H]2C1`: the growth was 103% (inactive).

For the molecule `CCOC(=O)c1c(NCC(=O)Nc2cccc([N+](=O)[O-])c2)sc(C(C)=O)c1C`, the growth is -14.5% (active).

For `O=c1oc2ccc(-c3ccc(F)cc3F)cc2c(=O)n1-c1ccc(Br)cc1F`, the growth is 78.9% (inactive).

For the molecule `Cc1ccc2c(n1)C(=O)C(Cl)=C(Nc1cccc(C(=O)OC(C)(C)C)c1)C2=O`, the growth is 72% (inactive).

For the molecule `C/C(=C(\c1ccc(O)cc1)c1ccc(OCCN2CCCCCC2)cc1)c1ccc(Cl)cc1`, the growth was -69.9% (active).

As to `CC1=C(C)C(=O)C(Nc2cccc(C(F)(F)F)c2)=C(Br)C1=O`, the growth was 71% (inactive).

Take `CC(C)C(/C=C/c1[nH]ncc1-c1cc(Cl)ccc1O)N1CCOCC1` (centres undefined): the growth is 84.7% (inactive).

For the molecule `Fc1cccc(Cl)c1/C=N/Nc1nc(N/N=C/c2c(F)cccc2Cl)nc(N2CCCCC2)n1`, the growth is 18.7% (inactive).

Turning to `COc1ccc(C2C(C#N)=C(/N=C/c3ccc(Cl)cc3)Oc3c2sc2c(C)cccc32)cc1` (centres undefined), the growth was 19.2% (inactive).

Take `O=C(CCCCCCNC(=O)C(O)(O)C(F)(F)F)Nc1ccc(Cl)cc1`: the growth is 35.3% (inactive).

In the case of `O=C1C(SCc2ccccc2)=C(Cl)CN1c1ccc(Cl)cc1`, the growth is 107% (inactive).

Take `Cc1ccc(-c2nc(SCC(=O)c3ccccc3)nc(Nc3ccc(S(N)(=O)=O)cc3)c2C#N)cc1`: the growth was 92.6% (inactive).

As for `O=C1C(N2CCN(c3ccccc3)CC2)=C(Cl)C(=O)c2ncccc21`, the growth was 71.9% (inactive).

`C#Cc1nc(C(=O)NCCCCCCC(=O)NO)cs1`: the growth is 14.3% (inactive).

Turning to `C[C@H](Nc1ncnc2ccc(-c3cnc(Cl)c(NS(C)(=O)=O)c3)cc12)c1ccccc1`, the growth is 2.25% (active).

`Cc1ccc(/C=N/Nc2nc(Nc3ccccc3)nc(Nc3ccc(S(N)(=O)=O)cc3)n2)cc1`: the growth is 66.8% (inactive).

In the case of `Cc1ccc(S(=O)(=O)NCCCNc2nc(Nc3ccc(N4CCN(C)CC4)cc3)nc3ccsc23)cc1`, the growth is 63.5% (inactive).

Take `CC(C)=CCC[C@](C)(O)[C@H]1CC[C@]2(C)[C@@H]1CC[C@@H]1[C@@]3(C)CC[C@H](N)C(C)(C)[C@@H]3CC[C@]12C`: the growth is 68.3% (inactive).

Turning to `NNc1nnc2nc(Nc3ccccc3)nc(Nc3ccc(S(N)(=O)=O)cc3)n12`, the growth is 103% (inactive).
